Measurements as given in PubChem BioAssay AID1159580 (chemical genetic matrix, 2015).
The campaign covered roughly 5,500 compounds. About 2,000 (36%) were called active. Inconclusive results (about 18%) are left out. Some of the results follow. Unmarked numbers belong to inactive results. Cut-off read from the data, not from the text of the source: active = normalized growth mostly below about 0.91 (no sharp cut-off); inconclusive = no clear call, values can overlap the other calls; inactive = mostly above about 0.92.

Experiment: chemical genetic growth profiling, strain panel (AID 1159580);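 note: tested at 20 µM; growth read once vehicle control cultures reached saturation at 30 °C; 1 = growth at the plate median or of vehicle wells; lower values mean less growth of the strain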
Conditions: growth OD

Compound `CCC(C)C(=O)c1c(O)c(C)c2oc3c(C)c(O)c(C(=O)C(C)CC)c(O)c3c2c1O` (centres undefined) has a normalized growth (S. cerevisiae deletion strains, locus YJL187C, strain SWE1, stronger effect = lower value) of 0.983, a normalized growth (S. cerevisiae deletion strains, locus YJR043C, strain POL32, stronger effect = lower value) of 0.936 and a normalized growth (S. cerevisiae deletion strains, locus YJR075W, strain HOC1, stronger effect = lower value) of 0.96. The normalized growth (S. cerevisiae deletion strains, locus YKL068W, stronger effect = lower value) was 0.965, the normalized growth (S. cerevisiae deletion strains, locus YKL085W, strain MDH1 (second series), stronger effect = lower value) was 1.11 [resistant] (active) and the normalized growth (S. cerevisiae deletion strains, locus YKL085W, strain MDH1, stronger effect = lower value) was 1.11 [resistant] (active). For the same compound, the normalized growth (S. cerevisiae deletion strains, locus YKL160W, strain elf1, stronger effect = lower value) was 0.979, the normalized growth (S. cerevisiae deletion strains, locus YKR001C, strain vps1, stronger effect = lower value) was 0.952 and the normalized growth (S. cerevisiae deletion strains, locus YKR026C, strain gcn3, stronger effect = lower value) was 1.01. It also gave a normalized growth (S. cerevisiae deletion strains, locus YKR091W, strain srl3, stronger effect = lower value) of 0.992, a normalized growth (S. cerevisiae deletion strains, locus YLL001W, strain dnm1, stronger effect = lower value) of 0.98 and a normalized growth (S. cerevisiae deletion strains, locus YLL026W, stronger effect = lower value) of 0.996. The normalized growth (S. cerevisiae deletion strains, locus YLL041C, strain sdh2, stronger effect = lower value) was 1.01, the normalized growth (S. cerevisiae deletion strains, locus YLR027C, strain aat2, stronger effect = lower value) was 0.965 and the normalized growth (S. cerevisiae deletion strains, locus YLR039C, strain RIC1, stronger effect = lower value) was 0.674 (active). The normalized growth (S. cerevisiae deletion strains, locus YLR058C, strain SHM2, stronger effect = lower value) was 0.866 (active), the normalized growth (S. cerevisiae deletion strains, locus YLR102C, strain apc9, stronger effect = lower value) was 0.98 and the normalized growth (S. cerevisiae deletion strains, locus YLR221C, strain rsa3, stronger effect = lower value) was 0.957. It also gave a normalized growth (S. cerevisiae deletion strains, locus YLR258W, strain gsy2, stronger effect = lower value) of 0.971, a normalized growth (S. cerevisiae deletion strains, locus YLR262C, strain YPT6 (second series), stronger effect = lower value) of 0.949 and a normalized growth (S. cerevisiae deletion strains, locus YLR262C, strain YPT6, stronger effect = lower value) of 0.773. For the same compound, the normalized growth (S. cerevisiae deletion strains, locus YLR268W, strain sec22, stronger effect = lower value) was 0.904, the normalized growth (S. cerevisiae deletion strains, locus YLR320W, strain mms22, stronger effect = lower value) was 0.954 and the normalized growth (S. cerevisiae deletion strains, locus YLR330W, strain CHS5, stronger effect = lower value) was 0.979. For the same compound, the normalized growth (S. cerevisiae deletion strains, locus YLR342W, strain FKS1 (second series), stronger effect = lower value) was 0.92, the normalized growth (S. cerevisiae deletion strains, locus YLR342W, strain FKS1, stronger effect = lower value) was 0.968 and the normalized growth (S. cerevisiae deletion strains, locus YLR357W, strain rsc2, stronger effect = lower value) was 0.957. The normalized growth (S. cerevisiae deletion strains, locus YLR370C, strain arc18, stronger effect = lower value) was 0.983, the normalized growth (S. cerevisiae deletion strains, locus YLR371W, strain rom2, stronger effect = lower value) was 0.973 and the normalized growth (S. cerevisiae deletion strains, locus YLR384C, strain iki3, stronger effect = lower value) was 0.975. For the same compound, the normalized growth (S. cerevisiae deletion strains, locus YLR418C, strain cdc73, stronger effect = lower value) was 0.974, the normalized growth (S. cerevisiae deletion strains, locus YML016C, strain PPZ1, stronger effect = lower value) was 0.974 and the normalized growth (S. cerevisiae deletion strains, locus YML032C, strain rad52, stronger effect = lower value) was 0.94. It also gave a normalized growth (S. cerevisiae deletion strains, locus YML120C, strain ndi1, stronger effect = lower value) of 0.989, a normalized growth (S. cerevisiae deletion strains, locus YML124C, strain tub3, stronger effect = lower value) of 0.992 and a normalized growth (S. cerevisiae deletion strains, locus YMR058W, strain fet3, stronger effect = lower value) of 0.986. The normalized growth (S. cerevisiae deletion strains, locus YMR078C, strain ctf18, stronger effect = lower value) was 0.989, the normalized growth (S. cerevisiae deletion strains, locus YMR125W, strain sto1, stronger effect = lower value) was 0.969 and the normalized growth (S. cerevisiae deletion strains, locus YMR129W, stronger effect = lower value) was 0.981. The normalized growth (S. cerevisiae deletion strains, locus YMR205C, strain PFK2, stronger effect = lower value) was 0.967, the normalized growth (S. cerevisiae deletion strains, locus YMR223W, strain ubp8, stronger effect = lower value) was 0.957 and the normalized growth (S. cerevisiae deletion strains, locus YMR231W, strain pep5, stronger effect = lower value) was 0.993. The normalized growth (S. cerevisiae deletion strains, locus YMR263W, strain SAP30, stronger effect = lower value) was 0.975, the normalized growth (S. cerevisiae deletion strains, locus YMR307W, strain GAS1, stronger effect = lower value) was 1.09 and the normalized growth (S. cerevisiae deletion strains, locus YNL067W, strain RPL9B, stronger effect = lower value) was 0.964. It also gave a normalized growth (S. cerevisiae deletion strains, locus YNL071W, strain lat1, stronger effect = lower value) of 1, a normalized growth (S. cerevisiae deletion strains, locus YNL153C, strain GIM3, stronger effect = lower value) of 0.928 and a normalized growth (S. cerevisiae deletion strains, locus YNL209W, strain ssb2, stronger effect = lower value) of 0.982. It also gave a normalized growth (S. cerevisiae deletion strains, locus YNL233W, strain BNI4, stronger effect = lower value) of 0.993, a normalized growth (S. cerevisiae deletion strains, locus YNL248C, strain rpa49, stronger effect = lower value) of 0.91 and a normalized growth (S. cerevisiae deletion strains, locus YNL250W, strain rad50, stronger effect = lower value) of 0.966. It also gave a normalized growth (S. cerevisiae deletion strains, locus YNL271C, strain bni1, stronger effect = lower value) of 0.987, a normalized growth (S. cerevisiae deletion strains, locus YNL298W, strain CLA4, stronger effect = lower value) of 0.972 and a normalized growth (S. cerevisiae deletion strains, locus YNL307C, strain MCK1, stronger effect = lower value) of 0.982. It also gave a normalized growth (S. cerevisiae deletion strains, locus YNL322C, strain KRE1 (second series), stronger effect = lower value) of 0.978, a normalized growth (S. cerevisiae deletion strains, locus YNR049C, strain mso1, stronger effect = lower value) of 0.994 and a normalized growth (S. cerevisiae deletion strains, locus YNR052C, strain pop2, stronger effect = lower value) of 0.966. The normalized growth (S. cerevisiae deletion strains, locus YOL012C, strain htz1) was 0.792, the normalized growth (S. cerevisiae deletion strains, locus YOL147C, strain pex11, stronger effect = lower value) was 0.986 and the normalized growth (S. cerevisiae deletion strains, locus YOR001W, strain rrp6, stronger effect = lower value) was 0.954. It also gave a normalized growth (S. cerevisiae deletion strains, locus YOR061W, strain CKA2, stronger effect = lower value) of 0.932, a normalized growth (S. cerevisiae deletion strains, locus YOR069W, strain VPS5, stronger effect = lower value) of 0.977 and a normalized growth (S. cerevisiae deletion strains, locus YOR070C, strain gyp1, stronger effect = lower value) of 0.966. The normalized growth (S. cerevisiae deletion strains, locus YOR080W, strain dia2, stronger effect = lower value) was 0.978, the normalized growth (S. cerevisiae deletion strains, locus YOR083W, strain WHI5, stronger effect = lower value) was 1 and the normalized growth (S. cerevisiae deletion strains, locus YOR106W, strain vam3, stronger effect = lower value) was 0.973. It also gave a normalized growth (S. cerevisiae deletion strains, locus YOR136W, strain idh2, stronger effect = lower value) of 0.986, a normalized growth (S. cerevisiae deletion strains, locus YOR144C, strain elg1, stronger effect = lower value) of 0.992 and a normalized growth (S. cerevisiae deletion strains, locus YOR184W, strain ser1, stronger effect = lower value) of 0.977. For the same compound, the normalized growth (S. cerevisiae deletion strains, locus YOR265W, strain rbl2, stronger effect = lower value) was 0.981, the normalized growth (S. cerevisiae deletion strains, locus YOR270C, strain vph1, stronger effect = lower value) was 0.921 and the normalized growth (S. cerevisiae deletion strains, locus YOR290C, strain snf2, stronger effect = lower value) was 0.967. The normalized growth (S. cerevisiae deletion strains, locus YOR316C, strain cot1, stronger effect = lower value) was 0.974, the normalized growth (S. cerevisiae deletion strains, locus YPL051W, strain arl3, stronger effect = lower value) was 0.923 and the normalized growth (S. cerevisiae deletion strains, locus YPL078C, strain atp4, stronger effect = lower value) was 0.992. The normalized growth (S. cerevisiae deletion strains, locus YPL106C, strain sse1, stronger effect = lower value) was 0.966, the normalized growth (S. cerevisiae deletion strains, locus YPL240C, strain hsp82, stronger effect = lower value) was 0.995 and the normalized growth (S. cerevisiae deletion strains, locus YPL241C, strain CIN2, stronger effect = lower value) was 0.995. It also gave a normalized growth (S. cerevisiae deletion strains, locus YPR119W, strain clb2, stronger effect = lower value) of 0.99, a normalized growth (S. cerevisiae deletion strains, locus YPR141C, strain kar3, stronger effect = lower value) of 0.967 and a normalized growth (S. cerevisiae deletion strains, locus YPR163C, strain tif3, stronger effect = lower value) of 0.994. The normalized growth (S. cerevisiae deletion strains, locus YPR167C, strain met16, stronger effect = lower value) was 0.976, the normalized growth (S. cerevisiae deletion strains, strain wtn01, stronger effect = lower value) was 0.969 and the normalized growth (S. cerevisiae strains, strain wild type, stronger effect = lower value) was 0.965.
